Values without a mark were called inactive. Activity calls are given as the source filed them.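 How the source made its calls, unless noted: active means compounds lowering colon cancer cell viability after pretreatment blocking the GSK3B kinase; inactive means the rest.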
test: stimulators of insulin release from INS-1E, primary screen, cell-based, 5 mM glucose, NPC library (AID 1117329;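 active means compound raises insulin release from rat beta cells at 5 mM glucose, no numeric limit stated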; further: reference of the scale not given here); conditions: rat INS-1E insulin secretion, at 10 µM, hits give high values

| Structure (SMILES) | insulin secretion stimulation |
| --- | --- |
| CNC(=O)Oc1cccc2ccccc12 | 1.3% |
| C1CN2CCC1CC2 | 1.5% |
| Cc1nnc2n1-c1sc(CCc3ccc(CC(C)C)cc3)cc1C(c1ccccc1Cl)=NC2C (configuration not stated) | 4.1% |
| CCC1(c2ccccc2)C(=O)N(COC)C(=O)N(COC)C1=O | 0.35% |
| C[C@@]12CCCCC[C@@H](Cc3ccc(O)cc31)[C@H]2N | 11.2% |
| CCN(CC)C(=O)N[C@@H]1C=C2c3cccc4[nH]cc(c34)C[C@@H]2N(C)C1 | 2.6% |
| O=C(NC(O)C(Cl)(Cl)Cl)NC(O)C(Cl)(Cl)Cl (configuration not stated) | 9.2% |
| CCCCCCCCCCCCNCCNCCNCC(=O)O | -0.3% |
| O=C(N[C@H]1N=C(c2ccccc2F)c2cccc3c2N(CC3)C1=O)c1cc2ccccc2[nH]1 | 3.5% |
| CCOP(=S)(OCC)O/N=C(\C#N)c1ccccc1 | -1.4% |
| OCCOc1ccccc1 | -1.8% |
| Cc1c(Cl)c(=O)oc2cc(OP(=O)(OCCCl)OCCCl)ccc12 | 4.8% |
| CCCN(CCC)C(=O)Cc1c(-c2ccc(Cl)cc2)nc2ccc(Cl)cn12 | 11.7% |
| O=C(CCl)c1ccc(Cl)cc1Cl | 4.4% |
| COP(=S)(OC)Oc1ccc(S(=O)(=O)N(C)C)cc1 | 0.3% |
| Nc1ccccc1C(=O)OCC(O)CO (configuration not stated) | -1.4% |
| C[N+]1(CCF)[C@@H]2CC[C@H]1CC(OC(=O)C(O)(c1ccccc1)c1ccccc1)C2 (some centres not stated) | -0.1% |
| Nc1ccccc1 | -2.4% |

| Structure (SMILES) | insulin secretion stimulation |
| --- | --- |
| CCOC(=O)NC(O)C(Cl)(Cl)Cl (configuration not stated) | 0.3% |
| Oc1ccc(Cl)cc1Cc1ccccc1 | 0.7% |
| C[C@]12C[C@@H]3S[C@H]3C[C@@H]1CC[C@H]1[C@H]3CC[C@@H](O)[C@@]3(C)CC[C@@H]12 | 2.4% |
| C[C@]12CC[C@H]3[C@@H](CCC4=CC(=O)CC[C@@H]43)[C@@H]1CC[C@@H]2OC(=O)CCc1ccco1 | 2.5% |
| O=C1OC(c2ccc(O)c(S(=O)(=O)O)c2)(c2ccc(O)c(S(=O)(=O)O)c2)c2c(Br)c(Br)c(Br)c(Br)c21 | 0.75% |
| COc1cc(CC#N)cc(OC)c1OC | 2.2% |
| CC(C)=CC1C(C(=O)OCN2C(=O)C3=C(CCCC3)C2=O)C1(C)C (configuration not stated) | -1.8% |
| COP(=S)(OC)Oc1ccc(S(N)(=O)=O)cc1 | -1.7% |
| CN1C2CCC(C)(C)C1CC(OC(=O)C(O)(c1cccs1)c1cccs1)C2 (configuration not stated) | 5.6% |
| C[C@]12CC[C@H]3[C@@H](CC=C4C[C@@H](O)CC[C@@]43C)[C@@H]1CC[C@@H]2O | -1% |
| CN1CCC(O)(c2ccc(F)cc2)C(C(=O)c2ccc(F)cc2)C1 (configuration not stated) | 5% |
| CC(=O)O[C@H]1C[C@H](O[C@H]2[C@@H](O)C[C@H](O[C@@H]3[C@@H](O)C[C@H](O[C@H]4CC[C@@]5(C)[C@H](CC[C@@H]6[C@H]5C[C@@H](O)[C@]5(C)[C@@H](C7=CC(=O)OC7)CC[C@]65O)C4)O[C@@H]3C)O[C@@H]2C)O[C@H](C)[C@H]1O[C@@H]1O[C@H](CO)[C@@H](O)[C@H](O)[C@@H]1O | 0.8% |
| CNC(C)[C@@H](O)c1ccc(O)cc1 (some centres not stated) | 4.8% |
| CCOC(=O)C(c1c(O)c2ccccc2oc1=O)c1c(O)c2ccccc2oc1=O | -0.8% |
| COC(=O)c1cncn1C(C)c1ccccc1 (configuration not stated) | 1% |
| ClCCCN1CCN(c2cccc(Cl)c2)CC1 | 1.1% |
| CC(C(O)c1ccccc1)N(C)C/C=C/c1ccccc1 (configuration not stated) | 2.4% |
| O=c1[nH]c2ccccc2n1C1CCNCC1 | -0.9% |

test: growth inhibition of GSK3B-pretreated HCT116 cells – cell-based, CellTiter-Glo, 0.2 to 20 µM (AID 1117336); conditions: HCT116 viability after GSK3B inhibitor, at 20 µM, hits give high values

| Structure (SMILES) | viability decrease |
| --- | --- |
| CNC(=O)Oc1cccc2ccccc12 | 0.5% |
| C1CN2CCC1CC2 | -7.5% |
| Cc1nnc2n1-c1sc(CCc3ccc(CC(C)C)cc3)cc1C(c1ccccc1Cl)=NC2C (configuration not stated) | 110% (active) |
| CCC1(c2ccccc2)C(=O)N(COC)C(=O)N(COC)C1=O | 83.5% (active) |
| C[C@@]12CCCCC[C@@H](Cc3ccc(O)cc31)[C@H]2N | -4.1% |
| CCN(CC)C(=O)N[C@@H]1C=C2c3cccc4[nH]cc(c34)C[C@@H]2N(C)C1 | 8.2% |
| O=C(NC(O)C(Cl)(Cl)Cl)NC(O)C(Cl)(Cl)Cl (configuration not stated) | -2.2% |
| CCCCCCCCCCCCNCCNCCNCC(=O)O | 98.8% (active) |
| O=C(N[C@H]1N=C(c2ccccc2F)c2cccc3c2N(CC3)C1=O)c1cc2ccccc2[nH]1 | 44.4% |
| CCOP(=S)(OCC)O/N=C(\C#N)c1ccccc1 | -25.2% |
| OCCOc1ccccc1 | -10.3% |
| Cc1c(Cl)c(=O)oc2cc(OP(=O)(OCCCl)OCCCl)ccc12 | 12.2% |
| CCCN(CCC)C(=O)Cc1c(-c2ccc(Cl)cc2)nc2ccc(Cl)cn12 | 10.8% |
| O=C(CCl)c1ccc(Cl)cc1Cl | 66.2% (active) |
| COP(=S)(OC)Oc1ccc(S(=O)(=O)N(C)C)cc1 | -11.8% |
| Nc1ccccc1C(=O)OCC(O)CO (configuration not stated) | -40% |
| C[N+]1(CCF)[C@@H]2CC[C@H]1CC(OC(=O)C(O)(c1ccccc1)c1ccccc1)C2 (some centres not stated) | 4.8% |
| Nc1ccccc1 | 4.9% |

| Structure (SMILES) | viability decrease |
| --- | --- |
| CCOC(=O)NC(O)C(Cl)(Cl)Cl (configuration not stated) | -4.2% |
| Oc1ccc(Cl)cc1Cc1ccccc1 | 38.4% |
| C[C@]12C[C@@H]3S[C@H]3C[C@@H]1CC[C@H]1[C@H]3CC[C@@H](O)[C@@]3(C)CC[C@@H]12 | -16.6% |
| C[C@]12CC[C@H]3[C@@H](CCC4=CC(=O)CC[C@@H]43)[C@@H]1CC[C@@H]2OC(=O)CCc1ccco1 | -67% |
| O=C1OC(c2ccc(O)c(S(=O)(=O)O)c2)(c2ccc(O)c(S(=O)(=O)O)c2)c2c(Br)c(Br)c(Br)c(Br)c21 | 22.6% |
| COc1cc(CC#N)cc(OC)c1OC | 2.6% |
| CC(C)=CC1C(C(=O)OCN2C(=O)C3=C(CCCC3)C2=O)C1(C)C (configuration not stated) | 34.8% |
| COP(=S)(OC)Oc1ccc(S(N)(=O)=O)cc1 | -4.35% |
| CN1C2CCC(C)(C)C1CC(OC(=O)C(O)(c1cccs1)c1cccs1)C2 (configuration not stated) | 8% |
| C[C@]12CC[C@H]3[C@@H](CC=C4C[C@@H](O)CC[C@@]43C)[C@@H]1CC[C@@H]2O | 3.75% |
| CN1CCC(O)(c2ccc(F)cc2)C(C(=O)c2ccc(F)cc2)C1 (configuration not stated) | -1.23% |
| CC(=O)O[C@H]1C[C@H](O[C@H]2[C@@H](O)C[C@H](O[C@@H]3[C@@H](O)C[C@H](O[C@H]4CC[C@@]5(C)[C@H](CC[C@@H]6[C@H]5C[C@@H](O)[C@]5(C)[C@@H](C7=CC(=O)OC7)CC[C@]65O)C4)O[C@@H]3C)O[C@@H]2C)O[C@H](C)[C@H]1O[C@@H]1O[C@H](CO)[C@@H](O)[C@H](O)[C@@H]1O | 73.3% (active) |
| CNC(C)[C@@H](O)c1ccc(O)cc1 (some centres not stated) | -4.1% |
| CCOC(=O)C(c1c(O)c2ccccc2oc1=O)c1c(O)c2ccccc2oc1=O | 13% |
| COC(=O)c1cncn1C(C)c1ccccc1 (configuration not stated) | 1.8% |
| ClCCCN1CCN(c2cccc(Cl)c2)CC1 | 15% |
| CC(C(O)c1ccccc1)N(C)C/C=C/c1ccccc1 (configuration not stated) | -101% |
| O=c1[nH]c2ccccc2n1C1CCNCC1 | -5% |

Source: PubChem BioAssay
